Laboratory results: PubChem BioAssay (NCI)
Compounds without any hit were thinned out: in the full panel of roughly 83,000, 20% have a hit.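 Single-concentration screen, 48 h exposure, 96-well plates. Endpoint: percent growth. Below 10 = active.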 Values without a mark were called inactive. Activity calls are given as the source filed them.

What follows are compounds tested on IGROV1 ovarian (assay: NCI-60 one-dose screen, 48 h (100 = growth as untreated, 0 = no growth, -100 = all killed)). Settings: 10 µM unless noted.

Structure (SMILES) | growth
Cc1nn(-c2ccccc2)c2ncnc(N/N=C/c3cccc(O)c3)c12 | 54.9%
C=C1CC[C@@H]2[C@]3(C)COC(c4ccccc4)O[C@@H]3CC[C@@]2(C)[C@@H]1C/C=C1/C(=O)OC[C@H]1O (stereo partly drawn) | 89.3%
CN(C)CCNC(=O)c1ccc(-c2nc3ccc4[nH]ncc4c3c3c2CCC3)cc1 | 1.06% (active)
Fc1ccc(-c2cc3nc(C(Cl)Cl)nc(-c4ccc(F)cc4)n3n2)cc1 | 31.4%
C=C(C=O)[C@@H]1CC[C@]2(C)[C@H](C(=O)C=C3[C@H]4C[C@](C)(C(=O)OC)CC[C@]4(C)CC[C@]32C)[C@@]1(C)CCC#N | 2.58% (active)
CCc1ccc(SC2c3ccc(N(CC)CC)cc3Oc3nc(N)c(C#N)c(N)c32)cc1 (stereo not drawn) | -78% (active)
CCOC(=O)C1=NNC(c2ccc(Cl)cc2)C1C(=O)N1C(=S)NC(=O)C1CC(C)C (stereo not drawn) | 77.1%
C#CCn1cccc1CNc1ccc(OC)cc1 | -68.5% (active)
NC(N)=Nc1ccc(Oc2cccc(NC(N)=Nc3ccc(Br)cc3)c2)cn1 | 37.9%
CC1(C)CC[C@]2(CN)CC[C@]3(C)C(=CC[C@@H]4[C@@]5(C)CCCNC(C)(C)[C@@H]5CC[C@]43C)[C@H]2C1 | 98.1%
O=C1C(c2ccccc2)=C(N2CCc3ccccc32)OC1(Cl)Cl | 43.5%
CC(=O)c1nnn(-c2c(C(=O)n3nc(C)cc3C)sc(=S)n2-c2ccccc2)c1C | 95.6%
COC(=O)C1(C)CCC[C@]2(C)[C@H]3C[C@H]4C(C(C)C)=C[C@]3(CC[C@@H]12)[C@H]1[C@@H]4[C@@H](OC(=O)c2ccco2)CC[C@@H]1OC(=O)c1ccco1 (stereo partly drawn) | 99.4%
